# Among all 5,500 compounds or so, about 2,000 (36%) were called active. About 18% were inconclusive and are not listed. The list shows a part of the results. Unmarked numbers belong to inactive results. Cut-off read from the data, not from the text of the source: active = normalized growth mostly below about 0.91 (no sharp cut-off); inconclusive = no clear call, values can overlap the other calls; inactive = mostly above about 0.92.
# Experiment: chemical genetic growth profiling, strain panel (AID 1159580);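 note: tested at 20 µM; growth read once vehicle control cultures reached saturation at 30 °C; 1 = growth at the plate median or of vehicle wells; lower values mean less growth of the strain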
# Details: growth OD
smiles,measurement,setting,value
CC(=O)[C@H]1CCC2C3CC=C4C[C@@H](O)CC[C@]4(C)C3CC[C@@]21C (stereo partly specified),normalized growth,"S. cerevisiae deletion strains, locus YKL009W, strain mrt4, hits give low values",0.856 (active)
same,normalized growth,"S. cerevisiae deletion strains, locus YKL068W, hits give low values",1.01
same,normalized growth,"S. cerevisiae deletion strains, locus YKL085W, strain MDH1 (second series), hits give low values",0.982
same,normalized growth,"S. cerevisiae deletion strains, locus YKL085W, strain MDH1, hits give low values",0.982
same,normalized growth,"S. cerevisiae deletion strains, locus YKL160W, strain elf1, hits give low values",0.944
same,normalized growth,"S. cerevisiae deletion strains, locus YKL190W, strain CNB1, hits give low values",0.97
same,normalized growth,"S. cerevisiae deletion strains, locus YKR001C, strain vps1, hits give low values",0.991
same,normalized growth,"S. cerevisiae deletion strains, locus YKR026C, strain gcn3, hits give low values",1.01
same,normalized growth,"S. cerevisiae deletion strains, locus YKR091W, strain srl3, hits give low values",1.01
same,normalized growth,"S. cerevisiae deletion strains, locus YLL001W, strain dnm1, hits give low values",0.928
same,normalized growth,"S. cerevisiae deletion strains, locus YLL026W, hits give low values",0.912 (active)
same,normalized growth,"S. cerevisiae deletion strains, locus YLL041C, strain sdh2, hits give low values",0.999
same,normalized growth,"S. cerevisiae deletion strains, locus YLR027C, strain aat2, hits give low values",0.926
same,normalized growth,"S. cerevisiae deletion strains, locus YLR039C, strain RIC1, hits give low values",0.487 (active)
same,normalized growth,"S. cerevisiae deletion strains, locus YLR058C, strain SHM2, hits give low values",0.995
same,normalized growth,"S. cerevisiae deletion strains, locus YLR102C, strain apc9, hits give low values",1.03
same,normalized growth,"S. cerevisiae deletion strains, locus YLR113W, strain HOG1, hits give low values",1.01
same,normalized growth,"S. cerevisiae deletion strains, locus YLR221C, strain rsa3, hits give low values",0.923
same,normalized growth,"S. cerevisiae deletion strains, locus YLR258W, strain gsy2, hits give low values",0.961
same,normalized growth,"S. cerevisiae deletion strains, locus YLR262C, strain YPT6 (second series), hits give low values",0.456 (active)
same,normalized growth,"S. cerevisiae deletion strains, locus YLR262C, strain YPT6, hits give low values",0.532 (active)
same,normalized growth,"S. cerevisiae deletion strains, locus YLR268W, strain sec22, hits give low values",0.949
same,normalized growth,"S. cerevisiae deletion strains, locus YLR320W, strain mms22, hits give low values",0.646 (active)
same,normalized growth,"S. cerevisiae deletion strains, locus YLR330W, strain CHS5, hits give low values",1.02
same,normalized growth,"S. cerevisiae deletion strains, locus YLR342W, strain FKS1 (second series), hits give low values",0.896
same,normalized growth,"S. cerevisiae deletion strains, locus YLR342W, strain FKS1, hits give low values",0.915
same,normalized growth,"S. cerevisiae deletion strains, locus YLR357W, strain rsc2, hits give low values",1.09
same,normalized growth,"S. cerevisiae deletion strains, locus YLR370C, strain arc18, hits give low values",0.987
same,normalized growth,"S. cerevisiae deletion strains, locus YLR371W, strain rom2, hits give low values",1.02
same,normalized growth,"S. cerevisiae deletion strains, locus YLR384C, strain iki3, hits give low values",0.998
same,normalized growth,"S. cerevisiae deletion strains, locus YLR418C, strain cdc73, hits give low values",0.791 (active)
same,normalized growth,"S. cerevisiae deletion strains, locus YML016C, strain PPZ1, hits give low values",1
same,normalized growth,"S. cerevisiae deletion strains, locus YML032C, strain rad52, hits give low values",0.952
same,normalized growth,"S. cerevisiae deletion strains, locus YML120C, strain ndi1, hits give low values",0.934
same,normalized growth,"S. cerevisiae deletion strains, locus YML124C, strain tub3, hits give low values",1.04
same,normalized growth,"S. cerevisiae deletion strains, locus YMR058W, strain fet3, hits give low values",0.946
same,normalized growth,"S. cerevisiae deletion strains, locus YMR078C, strain ctf18, hits give low values",1.01
same,normalized growth,"S. cerevisiae deletion strains, locus YMR125W, strain sto1, hits give low values",0.988
same,normalized growth,"S. cerevisiae deletion strains, locus YMR129W, hits give low values",0.985
same,normalized growth,"S. cerevisiae deletion strains, locus YMR205C, strain PFK2, hits give low values",0.944
same,normalized growth,"S. cerevisiae deletion strains, locus YMR223W, strain ubp8, hits give low values",0.964
same,normalized growth,"S. cerevisiae deletion strains, locus YMR231W, strain pep5, hits give low values",1
same,normalized growth,"S. cerevisiae deletion strains, locus YMR263W, strain SAP30, hits give low values",0.979
same,normalized growth,"S. cerevisiae deletion strains, locus YMR307W, strain GAS1, hits give low values",1.19
same,normalized growth,"S. cerevisiae deletion strains, locus YNL067W, strain RPL9B, hits give low values",0.935
same,normalized growth,"S. cerevisiae deletion strains, locus YNL071W, strain lat1, hits give low values",0.716 (active)
same,normalized growth,"S. cerevisiae deletion strains, locus YNL128W, strain TEP1, hits give low values",1.01
same,normalized growth,"S. cerevisiae deletion strains, locus YNL153C, strain GIM3, hits give low values",0.948
same,normalized growth,"S. cerevisiae deletion strains, locus YNL183C, strain NPR1, hits give low values",0.866
same,normalized growth,"S. cerevisiae deletion strains, locus YNL209W, strain ssb2, hits give low values",0.983
same,normalized growth,"S. cerevisiae deletion strains, locus YNL233W, strain BNI4, hits give low values",0.93
same,normalized growth,"S. cerevisiae deletion strains, locus YNL248C, strain rpa49, hits give low values",0.899
same,normalized growth,"S. cerevisiae deletion strains, locus YNL250W, strain rad50, hits give low values",1
same,normalized growth,"S. cerevisiae deletion strains, locus YNL271C, strain bni1, hits give low values",1.02
same,normalized growth,"S. cerevisiae deletion strains, locus YNL298W, strain CLA4, hits give low values",0.999
same,normalized growth,"S. cerevisiae deletion strains, locus YNL307C, strain MCK1, hits give low values",0.649 (active)
same,normalized growth,"S. cerevisiae deletion strains, locus YNL322C, strain KRE1 (second series), hits give low values",1.03
same,normalized growth,"S. cerevisiae deletion strains, locus YNL322C, strain KRE1, hits give low values",1.01
same,normalized growth,"S. cerevisiae deletion strains, locus YNR049C, strain mso1, hits give low values",1.01
same,normalized growth,"S. cerevisiae deletion strains, locus YNR052C, strain pop2, hits give low values",0.992
same,normalized growth,"S. cerevisiae deletion strains, locus YOL006C, strain TOP1, hits give low values",0.68
same,normalized growth,"S. cerevisiae deletion strains, locus YOL012C, strain htz1",1.1
same,normalized growth,"S. cerevisiae deletion strains, locus YOL147C, strain pex11, hits give low values",1.02
same,normalized growth,"S. cerevisiae deletion strains, locus YOR001W, strain rrp6, hits give low values",0.904
same,normalized growth,"S. cerevisiae deletion strains, locus YOR061W, strain CKA2, hits give low values",0.991
same,normalized growth,"S. cerevisiae deletion strains, locus YOR069W, strain VPS5, hits give low values",1.01
same,normalized growth,"S. cerevisiae deletion strains, locus YOR070C, strain gyp1, hits give low values",0.956
same,normalized growth,"S. cerevisiae deletion strains, locus YOR080W, strain dia2, hits give low values",0.986
same,normalized growth,"S. cerevisiae deletion strains, locus YOR083W, strain WHI5, hits give low values",0.907
same,normalized growth,"S. cerevisiae deletion strains, locus YOR106W, strain vam3, hits give low values",0.927
same,normalized growth,"S. cerevisiae deletion strains, locus YOR136W, strain idh2, hits give low values",1.01
same,normalized growth,"S. cerevisiae deletion strains, locus YOR144C, strain elg1, hits give low values",1.03
same,normalized growth,"S. cerevisiae deletion strains, locus YOR184W, strain ser1, hits give low values",0.75 (active)
same,normalized growth,"S. cerevisiae deletion strains, locus YOR231W, strain MKK1, hits give low values",0.958
same,normalized growth,"S. cerevisiae deletion strains, locus YOR265W, strain rbl2, hits give low values",0.967
same,normalized growth,"S. cerevisiae deletion strains, locus YOR270C, strain vph1, hits give low values",0.783
same,normalized growth,"S. cerevisiae deletion strains, locus YOR290C, strain snf2, hits give low values",0.947
same,normalized growth,"S. cerevisiae deletion strains, locus YOR316C, strain cot1, hits give low values",1.03
same,normalized growth,"S. cerevisiae deletion strains, locus YPL051W, strain arl3, hits give low values",0.903 (active)
same,normalized growth,"S. cerevisiae deletion strains, locus YPL055C, strain LGE1, hits give low values",0.869
same,normalized growth,"S. cerevisiae deletion strains, locus YPL078C, strain atp4, hits give low values",0.898
same,normalized growth,"S. cerevisiae deletion strains, locus YPL106C, strain sse1, hits give low values",1.16 [resistant] (active)
same,normalized growth,"S. cerevisiae deletion strains, locus YPL240C, strain hsp82, hits give low values",1
same,normalized growth,"S. cerevisiae deletion strains, locus YPL241C, strain CIN2, hits give low values",1
same,normalized growth,"S. cerevisiae deletion strains, locus YPL256C, strain CLN2, hits give low values",1.02
same,normalized growth,"S. cerevisiae deletion strains, locus YPR119W, strain clb2, hits give low values",1.02
same,normalized growth,"S. cerevisiae deletion strains, locus YPR141C, strain kar3, hits give low values",1.05
same,normalized growth,"S. cerevisiae deletion strains, locus YPR163C, strain tif3, hits give low values",1.02
same,normalized growth,"S. cerevisiae deletion strains, locus YPR167C, strain met16, hits give low values",1.01
same,normalized growth,"S. cerevisiae deletion strains, strain wtn01, hits give low values",0.948
same,normalized growth,"S. cerevisiae strains, strain wild type, hits give low values",0.962

# Reference: PubChem BioAssay AID1159580 (chemical genetic matrix, 2015)
